Laboratory results reported in PubChem BioAssay (NCATS).
Records with an inconclusive call do not appear. Activity calls are given as the source filed them. Unless noted, calls follow the shape of the dose curve; as a rule, active = well fitted curve in the direction sought with a large enough effect; inconclusive = small, poorly fitted or top-dose-only effect, or another doubt; inactive = no such curve, though single readings can be large; an effect the other way counts as inactive or inconclusive.

Experiments:
[1] = biological target: Lysosomal acid glucosylceramidase (Homo sapiens) (UniProt P04062); test: Glucocerebrosidase-p2 (AID 348; in the data active = potency below about 10 µM; also: potency is read from the fitted curve at half-maximal effect); conditions: purified GBA, blue fluorogenic substrate, 40 min
Sequence of Lysosomal acid glucosylceramidase (Homo sapiens) (P04062 whole entry, looked up): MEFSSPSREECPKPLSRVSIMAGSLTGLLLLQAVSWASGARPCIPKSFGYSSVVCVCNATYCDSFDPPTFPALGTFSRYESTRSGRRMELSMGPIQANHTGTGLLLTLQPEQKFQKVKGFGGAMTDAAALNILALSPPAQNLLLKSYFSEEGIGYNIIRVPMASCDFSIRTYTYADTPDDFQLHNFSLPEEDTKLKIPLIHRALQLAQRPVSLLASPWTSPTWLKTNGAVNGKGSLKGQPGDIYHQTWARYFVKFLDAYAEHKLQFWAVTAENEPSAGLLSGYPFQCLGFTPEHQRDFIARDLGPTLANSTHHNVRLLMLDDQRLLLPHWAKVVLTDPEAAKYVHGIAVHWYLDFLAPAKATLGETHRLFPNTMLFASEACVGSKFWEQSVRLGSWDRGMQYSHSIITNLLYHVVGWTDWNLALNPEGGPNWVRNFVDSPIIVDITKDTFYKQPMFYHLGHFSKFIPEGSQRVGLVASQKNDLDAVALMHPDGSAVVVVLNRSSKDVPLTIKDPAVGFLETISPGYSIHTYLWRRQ
Method in brief: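 Normal human glucocerebrosidase (0.2 nM) with blue fluorogenic substrate (80 uM final) in citrate/phosphate pH 5.9 with 10mM sodium taurocholate, 0.01% tween-20; 40 min RT, NaOH/glycine stop; fluorescence Ex 365/Em 440; AC50 from a titration from 0.6 nM upwards.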

[2] = AP1 Signaling Pathway (AID 357; active = well fitted curve in either direction with a large enough effect, not every such curve was filed as active;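 also: ME-180 reporter cells stimulated with EGF at its EC50 level; % is scaled to controls: 0 for no effect and ±100 for the full control effect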); conditions: ME-180 AP-1-bla reporter, EGF-induced, beta-lactamase ratio, 5 h; at 7.69 µM (top of the series) unless noted
Method in brief: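 First, ME-180 AP-1-bla cells were cultured overnight at 37 °C in low-serum Opti-MEM. Next, titrated compounds with EC50 EGF were incubated 5 hours. Finally, CCF4 was added for 2.5 hours and the 460/530 nm ratio recorded.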

[3] = biological target: Cytochrome P450 1A2 (Homo sapiens) (UniProt P05177); test: p450-cyp1a2 (AID 410; calls by dose curve; also: potency is read from the fitted curve at half-maximal effect); conditions: recombinant CYP1A2, luciferin-ME demethylation, luminescence; series mostly up to 57 µM
Sequence of Cytochrome P450 1A2 (Homo sapiens) (P05177 whole entry, looked up): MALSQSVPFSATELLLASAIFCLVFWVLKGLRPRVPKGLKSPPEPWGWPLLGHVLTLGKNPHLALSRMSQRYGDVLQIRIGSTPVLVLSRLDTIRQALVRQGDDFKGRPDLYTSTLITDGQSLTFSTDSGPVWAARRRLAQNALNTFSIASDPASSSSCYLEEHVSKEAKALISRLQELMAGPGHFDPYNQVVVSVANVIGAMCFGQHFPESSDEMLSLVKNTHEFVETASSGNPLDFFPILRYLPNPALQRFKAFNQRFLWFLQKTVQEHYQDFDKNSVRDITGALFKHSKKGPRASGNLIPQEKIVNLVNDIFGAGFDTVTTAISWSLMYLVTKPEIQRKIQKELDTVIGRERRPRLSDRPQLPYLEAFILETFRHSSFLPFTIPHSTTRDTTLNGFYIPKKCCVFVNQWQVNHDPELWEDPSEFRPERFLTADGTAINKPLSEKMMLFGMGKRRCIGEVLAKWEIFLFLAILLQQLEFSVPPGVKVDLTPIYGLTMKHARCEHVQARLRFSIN
Method in brief: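 20nM CYP1A2, 100uM Luciferin-ME (=Km), 100mM KPO4; cpd 10 min RT; +NADPH regen, 60 min RT; stop/detect 20 min; luminescence. Normalized to furafylline 57 uM = full inhibition.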

[4] = NFAT Signaling Pathway (AID 444; active = well fitted curve in either direction with a large enough effect, not every such curve was filed as active;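 also: carbachol stimulus at about its EC50 of 1 µM final; % is scaled to controls: 0 for no effect and ±100 for the full control effect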); conditions: Jurkat NFAT-bla M1, carbachol, beta-lactamase ratio, 5 h; at 7.69 µM (top of the series) unless noted
Method in brief: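 Read-out: CCF4 FRET ratio (460 nm/530 nm) after 1 h RT dye loading, used for %activity and AC50 from titration series. Cells: Jurkat NFAT-β-lactamase/M1 line, treated with compound plus 1 uM carbachol for 5 h, 37 °C.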

[5] = Stat Signaling Pathway (AID 446; active = well fitted curve in either direction with a large enough effect, not every such curve was filed as active;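 also: ME-180 cervical cancer cells given 40 pM IL-6 alongside compound; SIE-controlled beta-lactamase reporter measured as 460/530 nm FRET emission ratio; % is scaled to controls: 0 for no effect and ±100 for the full control effect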); conditions: ME-180 (cervical carcinoma) SIE beta-lactamase reporter, IL-6 stimulated, 5 h; at 7.69 µM (top of the series) unless noted
Method in brief: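 Emission at 460 and 530 nm (excitation 405 nm) reports SIE-controlled beta-lactamase in ME-180 cells. Cells received compound with 40 pM IL-6 for 5 hrs at 37 C; data scaled between 300 pM IL-6 and 125 nM JAK-inhibitor controls.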

[6] = biological target: Glucocorticoid receptor (Homo sapiens) (UniProt P04150); test: GR-GFP Redistribution (AID 450;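 active = compounds whose dose series gives a full or clear partial fitted curve of increased nuclear translocation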; also: potency is read from the fitted curve at half-maximal effect); conditions: U2OS GR-GFP nuclear translocation, laser cytometry, 2 h
Sequence of Glucocorticoid receptor (Homo sapiens) (P04150 whole entry, looked up, the tested form may be a part): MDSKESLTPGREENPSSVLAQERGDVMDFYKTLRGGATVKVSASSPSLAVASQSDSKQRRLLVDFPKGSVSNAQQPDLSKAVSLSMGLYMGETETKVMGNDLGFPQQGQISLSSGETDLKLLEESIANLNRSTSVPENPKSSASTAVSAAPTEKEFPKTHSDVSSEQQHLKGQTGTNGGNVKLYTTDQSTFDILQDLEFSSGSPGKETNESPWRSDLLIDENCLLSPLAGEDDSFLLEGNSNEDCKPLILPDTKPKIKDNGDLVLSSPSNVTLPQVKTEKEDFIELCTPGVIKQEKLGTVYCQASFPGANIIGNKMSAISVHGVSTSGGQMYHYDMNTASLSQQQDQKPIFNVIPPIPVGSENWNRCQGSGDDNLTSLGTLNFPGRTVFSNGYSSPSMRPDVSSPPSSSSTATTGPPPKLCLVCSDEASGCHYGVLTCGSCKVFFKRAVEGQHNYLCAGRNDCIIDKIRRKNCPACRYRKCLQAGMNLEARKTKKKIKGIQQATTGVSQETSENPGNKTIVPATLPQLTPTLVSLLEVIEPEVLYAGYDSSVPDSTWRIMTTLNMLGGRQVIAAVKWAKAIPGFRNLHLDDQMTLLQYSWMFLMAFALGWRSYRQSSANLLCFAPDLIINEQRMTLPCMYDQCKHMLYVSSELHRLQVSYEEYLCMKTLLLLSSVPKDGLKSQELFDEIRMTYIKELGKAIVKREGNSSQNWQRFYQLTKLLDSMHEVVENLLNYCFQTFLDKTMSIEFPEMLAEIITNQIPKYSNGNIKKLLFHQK

[7] = biological target: Glucocorticoid receptor (Homo sapiens) (UniProt P04150); test: GR-EFC Redistribution (AID 451; calls by dose curve; also: potency is read from the fitted curve at half-maximal effect); conditions: CHO-K1 GR-EFC translocation, beta-gal luminescence, 2 h
Method in brief: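 Translocation of GR-ED fusion to nuclear EA restores b-gal, read by luminescence after 1 h room-temperature detection. Engineered CHO-K1 biosensor cells, 1,000/well, exposed 2 h at 37 C to titrations up to 46 uM final.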

[8] = biological target: Mitogen-activated protein kinase 10 (Mus musculus) (UniProt Q61831); test: JNK3 AlphaScreen Assay (AID 530; active = well fitted curve in either direction with a large enough effect, not every such curve was filed as active;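 also: kinase came from lysate of stimulated human HepG2 cells; signal reports phosphorylation of biotinylated GST-cJun 1-79 at Ser73 with 10 µM ATP; % is scaled to controls: 0 for no effect and ±100 for the full control effect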); conditions: JNK3 lysate, c-Jun phosphorylation; series mostly up to 57.1 µM
Method in brief: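 Kinase buffer: 20 mM Tris-HCl pH 7.6, 10 mM MgCl2, 1 mM DTT, 0.1 mM Na3VO4, 0.01% Tween-20; ATP 10 uM. Substrate biotin-GST-cJun(1-79), enzyme from activated HepG2 lysates. Detection by Ser73 phospho-antibody AlphaScreen.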

[9] = biological target: 3',5'-cyclic-AMP phosphodiesterase 4B (Homo sapiens) (UniProt Q07343); test: qHTS Assay for Inhibitors of PDE-IV (AID 607; active = well fitted activation curve with a large enough effect in the main read-out, with a control signal flat, not every such curve was filed as active; also: % of control where 0% means no effect); conditions: HEK293 ACTOne CNG channel cells, membrane potential fluorescence; series mostly up to 22.9 µM
Sequence of 3',5'-cyclic-AMP phosphodiesterase 4B (Homo sapiens) (Q07343 whole entry, looked up): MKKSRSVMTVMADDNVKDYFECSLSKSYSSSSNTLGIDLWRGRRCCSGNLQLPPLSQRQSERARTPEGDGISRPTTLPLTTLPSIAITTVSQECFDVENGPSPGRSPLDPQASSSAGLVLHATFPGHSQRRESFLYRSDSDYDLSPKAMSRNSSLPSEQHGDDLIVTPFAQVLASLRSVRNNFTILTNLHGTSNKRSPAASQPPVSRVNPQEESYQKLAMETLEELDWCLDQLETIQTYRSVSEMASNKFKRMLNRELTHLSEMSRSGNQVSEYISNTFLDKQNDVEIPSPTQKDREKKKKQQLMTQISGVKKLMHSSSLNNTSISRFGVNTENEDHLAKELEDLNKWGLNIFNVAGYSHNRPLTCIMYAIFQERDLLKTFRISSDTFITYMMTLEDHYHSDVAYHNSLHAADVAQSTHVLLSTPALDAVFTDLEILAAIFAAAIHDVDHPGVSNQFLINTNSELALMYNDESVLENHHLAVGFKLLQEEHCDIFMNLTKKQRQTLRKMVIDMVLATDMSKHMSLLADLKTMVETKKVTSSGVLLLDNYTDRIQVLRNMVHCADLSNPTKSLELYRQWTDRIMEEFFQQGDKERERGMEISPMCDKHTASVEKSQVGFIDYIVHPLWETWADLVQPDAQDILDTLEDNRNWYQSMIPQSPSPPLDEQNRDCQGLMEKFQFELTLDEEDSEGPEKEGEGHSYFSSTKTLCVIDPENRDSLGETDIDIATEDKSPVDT
Method in brief: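 The readout is membrane depolarisation from a cAMP-sensing CNG channel, detected with a potential dye at ex 535/em 590. Cells were HEK293-derived (endogenous PDE-IV) at 1000 cells/well, titrated up to 22.9 uM final.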

[10] = biological target: Cytochrome P450 3A4 (Homo sapiens) (UniProt P08684); test: qHTS Assay for Inhibitors and Substrates of Cytochrome P450 3A4 (AID 884); conditions: recombinant CYP3A4, Luciferin-PPXE luminescence; series mostly up to 57.1 µM; also: % is scaled to controls: 0 for no effect and ±100 for the full control effect; nearly all actives have a fitted effect of over 50% in size
Sequence of Cytochrome P450 3A4 (Homo sapiens) (P08684 whole entry, looked up): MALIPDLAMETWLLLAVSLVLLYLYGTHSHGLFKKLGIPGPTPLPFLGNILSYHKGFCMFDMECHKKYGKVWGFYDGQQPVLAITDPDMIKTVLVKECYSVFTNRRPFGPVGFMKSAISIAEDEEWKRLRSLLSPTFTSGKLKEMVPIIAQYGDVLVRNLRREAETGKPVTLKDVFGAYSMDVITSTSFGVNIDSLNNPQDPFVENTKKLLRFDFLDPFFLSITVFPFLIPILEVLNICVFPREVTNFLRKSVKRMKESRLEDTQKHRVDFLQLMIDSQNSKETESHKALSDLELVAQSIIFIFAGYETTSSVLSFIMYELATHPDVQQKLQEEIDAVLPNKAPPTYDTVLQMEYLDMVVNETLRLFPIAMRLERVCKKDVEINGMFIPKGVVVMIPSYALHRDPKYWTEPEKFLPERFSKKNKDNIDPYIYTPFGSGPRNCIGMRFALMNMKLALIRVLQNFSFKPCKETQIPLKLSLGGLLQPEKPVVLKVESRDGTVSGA
Method in brief: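 Luminescent readout of luciferin produced by CYP3A4 (20 nM) dealkylation of Luciferin-PPXE, 25 uM (its KM). NADPH-driven reaction ran 60 min at RT after 10 min compound preincubation; data scaled to 57 uM ketoconazole as 100% inhibition.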

[11] = qHTS Assay for Lipid Storage Modulators (AID 1519; calls by dose curve); conditions: Drosophila S3 cells, BODIPY lipid droplet/cell ratio, laser cytometry, cells loaded with oleic acid
Method in brief: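 Cells seeded at 5,000 per well were treated with compounds over a concentration series and loaded with oleic acid (400 uM, as added). Lipid droplet fluorescence (488 nm excitation, 500-530 nm channel) was read by laser-scanning cytometry and normalized to 20 uM Triacsin C.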

[12] = biological target: Dual specificity protein kinase CLK4 (Homo sapiens) (UniProt Q9HAZ1); test: qHTS Assay for Inhibitors of CDC-like Kinase 4 (Kinase-Glo Assay) (AID 1770); conditions: recombinant Clk4, Kinase-Glo ATP depletion luminescence; series mostly up to 66.7 µM; also: % is scaled to controls: 0 for no effect and ±100 for the full control effect; nearly all actives have a fitted effect of over 65% in size
Sequence of Dual specificity protein kinase CLK4 (Homo sapiens) (Q9HAZ1 whole entry, looked up): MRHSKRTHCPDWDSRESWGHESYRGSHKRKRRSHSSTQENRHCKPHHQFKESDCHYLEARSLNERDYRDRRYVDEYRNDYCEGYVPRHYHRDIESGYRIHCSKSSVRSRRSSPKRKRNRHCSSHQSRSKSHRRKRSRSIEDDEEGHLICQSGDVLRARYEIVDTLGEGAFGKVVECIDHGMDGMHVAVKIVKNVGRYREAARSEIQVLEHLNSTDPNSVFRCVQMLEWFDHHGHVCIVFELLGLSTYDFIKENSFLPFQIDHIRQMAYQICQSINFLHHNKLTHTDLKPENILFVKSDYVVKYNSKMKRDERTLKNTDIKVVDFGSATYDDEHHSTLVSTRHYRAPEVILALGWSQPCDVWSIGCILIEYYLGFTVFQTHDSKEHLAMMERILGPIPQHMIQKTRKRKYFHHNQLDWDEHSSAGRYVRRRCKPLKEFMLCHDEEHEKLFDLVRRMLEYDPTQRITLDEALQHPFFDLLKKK
Method in brief: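 Luminescent ATP-depletion read-out (Kinase-Glo) after 4.5 h room-temperature reaction of Clk4 (25 nM final) with RS peptide (100 uM) and ATP (1 uM), pH 7.5 Tris buffer with MgCl2 and DTT.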

[13] = biological target: Dual specificity protein kinase CLK4 (Homo sapiens) (UniProt Q9HAZ1); test: qHTS Assay for Inhibitors of CDC-like Kinase 4 (ADP-Glo Assay) (AID 1771); conditions: recombinant CLK4, ADP-Glo luminescence; series mostly up to 80 µM; also: % is scaled to controls: 0 for no effect and ±100 for the full control effect; nearly all actives have a fitted effect of over 70% in size
Method in brief: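 25 nM Clk4, 100 uM RS peptide, 1 uM ATP (final); 2 mM MgCl2, 0.5 mM EGTA, 2.5 mM DTT, 0.01% Triton X-100; 1 hr RT. ADP-Glo readout: ATP depletion 45 min, conversion/luciferase 30 min, luminescence.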

[14] = biological target: Dual specificity protein kinase CLK4 (Homo sapiens) (UniProt Q9HAZ1); test: qHTS Assay for Inhibitors of CDC-like Kinase 4 (ADP-FP Assay) (AID 1795); conditions: Transcreener ADP fluorescence polarization; series mostly up to 50 µM;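 also: recombinant human CLK4 phosphorylating RS repeat peptide at 1 µM ATP; % is scaled to controls: 0 for no effect and ±100 for the full control effect; nearly all actives have a fitted effect of over 60% in size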
Method in brief: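 Kinase activity was measured as ADP production using Transcreener orange tracer (4 nM) and ADP antibody (1 ug/mL) fluorescence polarization, with ADP calculated from a calibration curve. The 1 h reaction contained 6.25 nM Clk4, 1 uM ATP and 100 uM RS peptide at pH 7.5 with Mg2+.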

[15] = biological target: Ubiquitin carboxyl-terminal hydrolase 1 (Homo sapiens) (UniProt O94782); test: Inhibitors of USP1/UAF1: Pilot qHTS (AID 504865); conditions: purified USP1/UAF1, Ub-rhodamine cleavage fluorescence; series mostly up to 54.9 µM;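 also: rhodamine fluorescence freed from ubiquitin-rhodamine substrate followed over time; top concentration of the series differs between compounds; % is scaled to controls: 0 for no effect and ±100 for the full control effect; nearly all actives have a fitted effect of over 35% in size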
Sequence of Ubiquitin carboxyl-terminal hydrolase 1 (Homo sapiens) (O94782 whole entry, looked up): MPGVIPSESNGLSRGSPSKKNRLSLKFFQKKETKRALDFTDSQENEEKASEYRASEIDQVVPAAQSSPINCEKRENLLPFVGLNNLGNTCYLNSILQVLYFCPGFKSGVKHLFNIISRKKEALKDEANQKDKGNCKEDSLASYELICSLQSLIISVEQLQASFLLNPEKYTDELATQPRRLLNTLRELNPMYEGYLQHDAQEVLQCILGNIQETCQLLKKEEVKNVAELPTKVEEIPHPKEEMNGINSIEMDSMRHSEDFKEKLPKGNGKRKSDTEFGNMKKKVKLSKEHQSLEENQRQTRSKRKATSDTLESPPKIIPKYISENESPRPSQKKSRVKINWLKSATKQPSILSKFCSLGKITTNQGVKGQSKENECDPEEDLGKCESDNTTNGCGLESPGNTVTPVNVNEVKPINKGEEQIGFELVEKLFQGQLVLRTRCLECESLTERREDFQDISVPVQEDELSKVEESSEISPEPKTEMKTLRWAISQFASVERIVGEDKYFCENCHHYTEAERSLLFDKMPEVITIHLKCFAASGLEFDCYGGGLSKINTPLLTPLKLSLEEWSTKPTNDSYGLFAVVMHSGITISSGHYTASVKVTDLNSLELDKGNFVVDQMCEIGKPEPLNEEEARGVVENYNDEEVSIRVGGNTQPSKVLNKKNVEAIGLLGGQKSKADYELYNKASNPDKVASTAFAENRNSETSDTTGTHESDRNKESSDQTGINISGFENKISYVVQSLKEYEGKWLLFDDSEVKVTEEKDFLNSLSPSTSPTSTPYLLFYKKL
Method in brief: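 Deubiquitinase activity followed as kinetic rhodamine fluorescence release from 150 nM Ub-Rho. 1 nM USP1/UAF1 with compound, after 15 min room-temperature preincubation, in HEPES pH 7.8 buffer containing TCEP, EDTA, BSA and Tween-20.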

[16] = Counterscreen qHTS for small molecule stabilizers of the endoplasmic reticulum resident proteome: GLuc-NoTag assay (AID 1508627); conditions: Gaussia luciferase NoTag secretion counterscreen, luminescence, thapsigargin 100 nM for final 4 h; series mostly up to 76.4 µM;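 also: SH-SY5Y cells given compound then 100 nM thapsigargin to empty ER calcium; 0% = thapsigargin alone and -100% = DMSO vehicle control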
Method in brief: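 Counterscreen line: SH-SY5Y-GLuc-NoTag cells, treated with compound 19 hr before a 4 hr, 100 nM thapsigargin calcium depletion. Secreted Gaussia luciferase in the medium was measured by luminescence after coelenterazine was added (0.07x final), with cells unlysed.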

[17] = Confirmatory qHTS for small molecule stabilizers of the endoplasmic reticulum resident proteome: Secreted ER Calcium Modulated Protein (SERCaMP) assay (AID 1508628); conditions: SERCaMP secreted luciferase ER calcium/proteostasis reporter; series mostly up to 76.3 µM; also: potency is read from the fitted curve at half-maximal effect; nearly all actives have a fitted effect of over 40% in size
Method in brief: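 GLuc-SERCaMP-expressing SH-SY5Y cells, pretreated 16 h with compound, are challenged with thapsigargin to empty ER calcium stores; after 4 h, coelenterazine is added directly to the medium and luminescence is imaged.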

[18] = Cell Viability qHTS for small molecule stabilizers of the endoplasmic reticulum resident proteome (AID 1508629); conditions: cell viability counter-screen, 100 nM thapsigargin for final 4 h

SMILES | Potency [1] | activity change, negative = inhibition [2] | Potency [3] | activity change, negative = inhibition [4] | activity, negative = inhibition [5] | Potency [6] | Potency [7] | outcome [8] | Potency [9] | Potency [10] | activity change, negative = inhibition ([11]; at 57.5 µM (top of the series)) | max response ([11]; measured here: cell count channel max response) [%] | max response ([11]; measured here: lipid channel max response) [%] | Potency [12] | Potency [13] | Potency [14] | Potency [15] | Potency [16] | Potency [17] | max response [18]
COc1ccc(-n2c(=O)c(-c3ccccc3)nc3cnc(N4CCN(C)CC4)nc32)cc1 | > 11.4 µM (inactive) | 14.5% (inactive) | 20 µM (active) | 5.17% (inactive) | 12.2% (inactive) | > 9.22 µM (inactive) | > 46 µM (inactive) | inactive | inactive | inactive | 0.696% (inactive) | 22 | 20 | inactive | inactive | inactive | inactive | inactive | 25.1 µM (active) | 12.9% (inactive)
COc1ccc(Oc2ncc3nc(-c4cc(F)cc(F)c4)c(=O)n(CCC#N)c3n2)cc1 | > 11.4 µM (inactive) | -6.65% (inactive) | – | – | -11.4% (inactive) | > 9.22 µM (inactive) | > 46 µM (inactive) | – | inactive | – | – | – | – | – | – | – | – | inactive | 31.6 µM (active) | -0.74% (inactive)
